Bioassay records from PubChem BioAssay.
The full list was thinned out, with hits kept by preference.
mHTT-CaM PPI inh = mutant huntingtin-calmodulin interaction inhibitors – biochemical, AlphaScreen, primary screen; AlphaScreen His-mHTT/GST-CaM binding, luminescence; inhibition, % at 15 µM; 190,000 compounds, 3.6% hits;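 also: 0% = both proteins with DMSO and 100% = one protein alone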
Pf apPOL inh = Pf-apPOL inhibitors, biochemical, fluorescence. Plasmodium falciparum apicoplast DNA polymerase (apPOL). Recombinant Pf-apPOL, molecular beacon fluorescence, 1.5 h. inhibition, % at 10 µM. 210,000 compounds, 0.25% hits
Starred values were filed as active, the others as inactive; x = no result given. Rule as the data show it: active = inhibition above about 50%; inactive = the rest.

SMILES	mHTT-CaM PPI inh	Pf apPOL inh
O=C(Nc1ccc(Cl)c(Cl)c1)c1cc(S(=O)(=O)NC2CCCC2)ccc1F	93*	-3
COc1ccc(NC(=O)c2c(C)cc(C)cc2C)cc1Cl	-10	-4
C=CCn1c(SCC(=O)Nc2cccc(C)c2)nc2sc(CC)cc2c1=O	-1	-2
O=C(Nc1ccccc1C(F)(F)F)OCCCN1CCC2(CCC(c3ccccc3)CC2)C1=O (stereo unspecified)	93*	0
CC(C)S(=O)(=O)c1cccc(-c2nnc(NC(=O)c3ccc4c(c3)CCCC4)o2)c1	51*	-18
CCC(C)NC(=O)C1(C)CCC(=O)N1Cc1cc(Br)ccc1OC (stereo unspecified)	1	3
COCCCNC(=O)c1ccc(Cl)c(NC(=O)Nc2ccc(Cl)c(Cl)c2)c1	52*	-12
CCN1CCN(CCNC(=O)C2=C(C)C(=O)OC23CCCCC3)CC1	-8	-2
N=c1c(C(=O)NCc2ccccc2)cc2c(=O)n3ccccc3nc2n1Cc1ccco1	85*	11
COc1ccc(C2=NOC(C(=O)Nc3ccc4c(c3)OCO4)C2)cc1OC (stereo unspecified)	55*	-1
O=C(Nc1ccccc1F)C1CC(=O)N(c2ccc(Br)cc2)C1 (stereo unspecified)	2	0
COc1cc(NC(=O)Nc2cccc3cccnc23)cc(OC)c1OC	30	-6
Cn1cc2c3c(cccc31)CN(C(=O)Cc1cccc(F)c1)CC2	53*	-1
CCC(C)NC(=O)c1nn(-c2ccc(OC)cc2OC)c(=O)c2ccccc12 (stereo unspecified)	8	-2
O=C(NC1CCCS1(=O)=O)c1ccc(Br)o1 (stereo unspecified)	1	-2
N#CCSC1=Nc2ccccc2C2=NC(CCC(=O)NCCc3ccccc3)C(=O)N12 (stereo unspecified)	6	-5
O=c1cc(O)c2sc(Nc3ccc(F)cc3)nc2[nH]1	20	4
Cc1ccc(C)c(OCC(=O)Nc2sc3c(c2C(N)=O)CCCC3)c1C	-4	-1
O=C(CCSc1ccccc1)N1CC(c2nc(-c3cccc(Cl)c3)no2)C1	67*	-19
CCc1ccc(CCNC(=O)O[C@@H]2C[C@H]3C[C@@H]2[C@H]2CCCCN2[C@H]3C)cc1	14	-14
N#CC1=C(N)Oc2n[nH]c(-c3ccccn3)c2C1c1ccc([N+](=O)[O-])s1 (stereo unspecified)	99*	5
CCCSc1nnc2c(n1)OC(c1cc3c(cc1[N+](=O)[O-])OCO3)Nc1ccccc1-2 (stereo unspecified)	-6	4
CCCN1C(=O)Cc2ccccc2C1C(=O)NCc1ccccc1OC (stereo unspecified)	-1	0
CCc1cc(C2CCCN2Cc2ccc(O)c(OC)c2)on1 (stereo unspecified)	-3	-5
CN(C(=O)Cc1c(C(=O)O)[nH]c2ccc(Cl)cc12)c1ccc(Br)cc1	10	1
SMILES	mHTT-CaM PPI inh	Pf apPOL inh
O=C(Cc1ccc(F)cc1)Nc1nnc(C2CC(=O)N(c3ccc(Cl)cc3)C2)o1 (stereo unspecified)	67*	-6
OC(COCC1CC2CCC1C2)CN1CCN(C(c2ccccc2)c2ccccc2)CC1 (stereo unspecified)	62*	2
O=C(CC(=O)c1ccccn1)c1ccccn1	x	-14
CCOC(=O)NCC1CCN(C(=O)Nc2ccc(F)cc2)CC1	-2	-2
O=C(Nc1cccc([N+](=O)[O-])c1)c1cccc(S(=O)(=O)N2CCCCC2)c1	12	-3
O=C(NCc1cccnc1)c1cccc(CN2C(=O)C3CCCN3C(=O)c3ccccc32)c1 (stereo unspecified)	-6	-5
Cc1ccc(S(=O)(=O)N2CCC(=O)N(C(COC(=O)Nc3ccccc3)Cc3ccccc3)CC2)cc1 (stereo unspecified)	2	-10
CN(C)c1ccc(/C=C/c2cc(/C=C/c3ccc(N(C)C)cc3)[n+]3nn(C)nc3n2)cc1	100*	0
COc1ccccc1C=C1Oc2c(ccc3c2CN(CCN2CCOCC2)CO3)C1=O	57*	-24
Cc1nc(-c2cccs2)sc1C(=O)C=CN(C)C	x	-8
CCCCOc1ccccc1C=C1SC(N2CCN(C(C)=O)CC2)=NC1=O	-1	0
CCNS(=O)(=O)c1ccc(OC)c(C(=O)NC2CC(C)(C)NC(C)(C)C2)c1	-13	0
Cc1ccc(S(=O)(=O)NC(CC(=O)NCc2cccnc2)c2ccco2)cc1 (stereo unspecified)	-4	-2
Cc1cc2cc(CNC(=O)c3ccccc3[N+](=O)[O-])ccc2n1C	25	-13
CCCCC(CC)C(=O)Nc1nnc(C(C)(C)C)s1 (stereo unspecified)	-19	-18
Cc1cc(C)nc(NS(=O)(=O)c2ccc(NC(=O)C3COc4ccccc4O3)cc2)n1 (stereo unspecified)	4	-8
O=C(CSc1nnc(COc2ccc3c(c2)CCCC3)o1)Nc1cccc(Cl)c1Cl	-13	-11
COc1ccc(N2C(=O)CSC2c2ccc(C(C)(C)C)cc2)cc1OC (stereo unspecified)	39	2
CC(/C=C1\N=C(c2ccc(C)c([N+](=O)[O-])c2)OC1=O)=C\c1ccccc1	3	0
Cc1ccccc1NC(=O)N1CCc2nc(-c3ccccc3)ncc2C1	-10	2
CCN1CCN(CC2CCN(S(=O)(=O)Cc3ccccc3F)CC2)CC1	-6	-4
C=CCn1c(-c2ccc([N+](=O)[O-])cc2)nc(=S)c2c1CCCC2	1	-2
Cc1ccc(/C=C2\C(=O)Nc3ccc(Br)cc32)s1	34	-2
CCOC(=O)c1cccc(NC(=O)N2CC3CCCN3c3ccccc32)c1 (stereo unspecified)	78*	0
O=C(c1ccccc1)N1CCCC2(CC(c3cccc(Cl)c3)=CO2)C1 (stereo unspecified)	96*	-5
SMILES	mHTT-CaM PPI inh	Pf apPOL inh
CC(=O)NC1=NN(C(C)=O)C2(S1)C(=O)N(C(C)=O)c1ccccc12 (stereo unspecified)	5	-3
CCSc1nnc2c(n1)OC(c1ccccn1)Nc1ccccc1-2 (stereo unspecified)	3	93*
Clc1cc2nc(-c3ccco3)c(-c3ccco3)nc2cc1Cl	100*	-5
CCCn1cc(C2=CCN(C(=O)Nc3cccc(Cl)c3F)CC2)c2cccnc21	45	-3
CN(C)c1ccc(C(O)(c2ccc(N(C)C)cc2)c2ccc(N(C)C)cc2)cc1	100*	-7
COc1ccc(Cl)cc1N1C(=O)CSC1c1ccc(Cl)cc1 (stereo unspecified)	23	0
O=[N+]([O-])c1cccc(-c2nnc(-c3ccccc3Cl)o2)c1	3	-5
COc1cccc2cc(C(=O)NCC3CCN(C(=O)c4ccccc4F)CC3)oc12	-3	-7
CC(=O)NC(CCS(C)(=O)=O)C(=O)Nc1ccccc1F (stereo unspecified)	-3	0
CCOC(=O)c1cnn(-c2nc(-c3ccc(Cl)cc3)cs2)c1C(F)(F)F	x	-4
COc1ccc(S(=O)(=O)N=C2C=C(Nc3ccccc3OC)C(=O)c3ccccc32)cc1	91*	0
CNc1ccc(OC)c2c1C(=O)c1ccccc1C2=O	82*	-82
CNC(=O)C1CCN(c2nccc3sccc23)CC1	-1	-3
COc1ccc(C(=O)Nc2cc(C)cc(C)c2)cc1	-6	2
COCc1[nH]nc2c1C(c1cc(OC)ccc1OC)C(C#N)=C(N)O2 (stereo unspecified)	-4	-5
CCN(CCNC(=O)CN1C(=O)/C(=C/c2ccccc2F)Sc2ccccc21)c1ccccc1	17	1
CC(=O)N1c2ccccc2CCc2ccc([N+](=O)[O-])cc21	0	-7
CC(=O)NS(=O)(=O)c1ccc(NC(=O)C(C)Oc2ccccc2)cc1 (stereo unspecified)	0	12
Cc1oc2cc(OCC(=O)OCc3ccccc3)ccc2c(=O)c1Oc1ccccc1	-2	-6
Cc1ccc(Cl)c(OCC(O)Cn2c(C)nc3ccccc32)c1 (stereo unspecified)	10	-7
Cc1ccc(C2=NN(CCC(=O)NCCN3CCCC3)C(=O)CC2)cc1	5	-16
